SMN2 splice enh: increases expression of the SMN2 splice variant. HEK293 SMN2-luciferase splicing reporter, luminescence, 30-36 h. Potency, µM (highest dose often 46.1 µM), for inactives: top-dose activity change, positive = activation, usual class: activators. 210,000 compounds, 2.8% hits. AID 1458; also: % of control where 0% means no effect; nearly all actives have a fitted effect of over 55% in size
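HEK293 cells carry an SMN2 minigene-luciferase reporter in which exon 7 inclusion puts luciferase in frame. Cells were seeded at 2000 cells/well, attached for 10-12 hours, then exposed to compounds for 30-36 hours at 37C before ONE-Glo luminescence.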
ELG1 repair inh: ELG1-dependent DNA repair inhibition. HEK293T ELG1-luciferase reporter, luminescence, 16 h; DNA damage induced by 5-fluorouridine. 330,000 compounds, 2.3% hits. Potency, µM (titrated, usually from 46.1 µM), for the others: top-dose activity change, negative = inhibition, actives largely listed as inhibitors. AID 504467; also: % is scaled to controls: 0 for no effect and ±100 for the full control effect; nearly all actives have a fitted effect of over 55% in size
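Luminescence from the luciferase reporter, measured 30 min after ONE-Glo reagent at room temperature, was the read-out. Beforehand, 2,000 cells per well were exposed for 16 hr at 37 °C to 5-fluorouridine together with compound or vehicle.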
Rab9 promoter act: activates the Rab9 promoter | Potency, µM (titrated, usually from 9.22 µM), without a hit: top-dose activation, negative = inhibition, most hits filed as activators | 320,000 compounds, 2.8% hits | Huh7 Rab9 promoter-luciferase reporter, luminescence, 24 h | AID 485297; also: % of control where 0% means no effect; nearly all actives have a fitted effect of over 60% in size
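Measured in stably transfected Huh7 cells bearing a Rab9 promoter–luciferase construct: 24 h compound treatment at 37 °C, followed by luminescence detection.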
NPC1 promoter act: activates the NPC1 promoter; Potency, µM (doses to about 9.22 µM), without a hit: top-dose activation, most hits filed as activators; 320,000 compounds, 2.4% hits; Huh7 NPC1 promoter luciferase reporter, 24 h; AID 485313; also: % of control where 0% means no effect; nearly all actives have a fitted effect of over 60% in size
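Huh7 reporter cells (NPC1 promoter driving luciferase) are dosed with compound for 24 h at 37 °C, 5% CO2; luciferase detection reagent is then added and luminescence measured after 10 min at ambient temperature.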
ELG1 genotoxic: inducers of genotoxicity in HEK293T ELG1-luciferase cells; HEK293T ELG1-luciferase reporter, luminescence, 16 h; Potency, µM (titrated, usually from 46 µM), for the others: top-dose activity change, positive = activation, usual class: activators; 330,000 compounds, 1.3% hits; AID 504466; also: % of control where 0% means no effect; nearly all actives have a fitted effect of over 60% in size
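Quantitative HTS format in 1536-well plates. HEK293T ELG1-luciferase reporter cells receive test compound and are incubated 16 hr at 37 °C, 5% CO2; ONE-Glo added, 30 min room temperature, then luminescence read.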
FLuc modulator: inhibits or activates purified firefly luciferase, miR-21 counter-screen; Potency, µM (titrated, usually from 57.5 µM), without a hit: at the highest dose activity change, negative = inhibition, hits mostly inhibitors; purified FLuc, Km substrates, luminescence inhibition; 360,000 compounds, 6.9% hits;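 also: plate controls were vehicle for no effect and reference inhibitor for full effect; nearly all actives have a fitted effect of over 55% in size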
Target sequence (P08659 whole entry, looked up): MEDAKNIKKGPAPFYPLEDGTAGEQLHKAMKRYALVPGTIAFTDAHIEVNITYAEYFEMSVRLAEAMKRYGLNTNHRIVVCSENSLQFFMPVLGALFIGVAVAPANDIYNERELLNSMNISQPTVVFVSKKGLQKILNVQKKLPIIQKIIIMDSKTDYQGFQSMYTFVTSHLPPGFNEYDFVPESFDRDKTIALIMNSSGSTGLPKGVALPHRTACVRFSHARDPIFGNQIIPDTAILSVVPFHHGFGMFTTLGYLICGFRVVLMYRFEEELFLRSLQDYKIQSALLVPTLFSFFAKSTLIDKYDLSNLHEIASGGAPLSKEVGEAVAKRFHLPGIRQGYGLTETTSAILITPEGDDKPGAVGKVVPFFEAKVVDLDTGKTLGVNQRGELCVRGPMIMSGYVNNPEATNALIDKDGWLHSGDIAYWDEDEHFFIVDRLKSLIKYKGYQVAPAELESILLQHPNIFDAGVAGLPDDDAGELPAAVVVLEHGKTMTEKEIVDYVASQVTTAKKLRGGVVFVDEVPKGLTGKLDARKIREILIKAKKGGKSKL
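Purified P. pyralis luciferase, 10 nM final, with Km-level 10 uM D-luciferin and 10 uM ATP in 50 mM Tris acetate pH 7.5, 10 mM Mg acetate, 0.01% Tween-20, 0.05% BSA; 6-point qHTS titration about 60 µM downward; luminescence read.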
An asterisk follows results filed as active; ? = inconclusive; · = not tested or not shown; [ ] = another dose, or the depositor's remark. Compounds with a hit are over-represented: about 9.2% of the library has one in this group of screens. Calls follow the shape of the dose curve; as a rule, active = well fitted curve in the direction sought with a large enough effect; inconclusive = small, poorly fitted or top-dose-only effect, or another doubt; inactive = no such curve, though single readings can be large; an effect the other way counts as inactive or inconclusive. Potency is read from the fitted curve at half-maximal effect.

SMILES | SMN2 splice enh | ELG1 repair inh | Rab9 promoter act | NPC1 promoter act | ELG1 genotoxic | FLuc modulator
Cc1ccc(C)c(N2CCN(c3nc4c(S(=O)(=O)c5ccccc5)nnn4c4ccc(Cl)cc34)CC2)c1 | 0% | · | · | · | · | 3%
CC(=O)c1c(C)[nH]c(C(=O)COC(=O)Cc2ccccc2F)c1C | · | ? | · | · | 15% | ·
N/C(=N\OC(=O)c1ccc([N+](=O)[O-])cc1)c1cccnc1 | · | ? | -5% | -1% | ? | 2.7µM*
O=c1oc(CCCO)cc2ccc(Br)cc12 | · | 24% | · | · | 1% | ·
CN(C)C(=O)c1ccc(NC(=O)CSc2nnc(-c3ccc4c(c3)OCO4)o2)cc1 | · | 17% | 0% | 7% | 7% | 1%
COc1ccc(-n2nc3cc(C)c(NC(C)=O)cc3n2)cc1 | 1.6µM* | ? | 0.32µM* | 0.32µM* | ? | 0.6µM*
CC1CCN(C(=S)NCCc2ccccc2)CC1 | -2% | ? | 2µM* | 3.5µM* | 7.3µM* | 11µM*
C/C(=N\Nc1cccc(C(=O)O)c1)c1ccc(Cl)s1 | · | ? | 2.8µM* | 3.2µM* | ? | 11µM*
CCn1cc(C(=O)NCCc2ccc(C)cc2)c(=O)c2cc(S(=O)(=O)N3CCC(C)CC3)ccc21 | 14% | · | · | · | · | -6%
COC(=O)c1[nH]c2ccc(C)cc2c1NC(=O)CN1CCC(C)CC1 | ? | 0% | -8% | 0% | -8% | -1%
CN(CCC1CCOCC1)C(=O)CC1C(=O)NCCN1Cc1c(F)cccc1Cl (stereo not given) | · | 10% | 7% | -1% | 4% | 0%
CCC(=O)Nc1cccc(-c2nnc(SCC(=O)c3ccccc3)n2C)c1 | 3% | ? | 1.8µM* | ? | ? | 6µM*
Cc1sc2nc3ccc(N4CCCCC4)nn3c(=O)c2c1C | -17% | ? | ? | ? | -1% | 8.5µM*
Oc1ccc(/C=N/Nc2nc(-c3ccc(Cl)cc3)cc(C(F)(F)F)n2)cc1 | -24% | 26µM* | -3% | 2% | -7% | 27µM*
CC(=O)CCSc1nnc(-c2cccc(S(=O)(=O)N3CCOCC3)c2)o1 | · | -5% | 2% | 2% | 1% | 5%
COc1cccc(NC(=O)C(=O)N2CCOCC2)c1 | 13µM* | ? | ? | 24% | ? | 19µM*
COc1ccccc1N1CCN(C(=O)CSc2nnc3c4ccccc4nc(Cc4ccccc4)n23)CC1 | -4% | 9.2µM* | -1% | -5% | -9% | -1%
COc1ccc(OC)c(Nc2ncnc3c2cnn3-c2ccccc2)c1 | 10% | ? | -1% | 10% | ? | ?
Cc1cccc(C)c1NC(=O)c1c[nH]c2ccccc12 | · | ? | 22%[1.84 µM] | ? | ? | 12µM*
CCCOc1cccc(C(=O)Nc2ccc(Br)cc2F)c1 | 13µM* | ? | ? | ? | ? | 2.7µM*
COc1ccc(NC(=O)c2cc(-c3ccccc3O)n[nH]2)cc1Cl | · | ? | -3%[1.84 µM] | 14% | 6% | -5%
CCOc1ccc(NC(=O)c2nccnc2CO)cc1 | 8.9µM* | ? | 2.8µM* | 1.4µM* | ? | 9.5µM*
Nc1c(C(=O)Nc2ccccc2Cl)c2ccccn2c1C(=O)c1ccc(Cl)cc1 | -3% | · | · | · | · | 1%
Cc1ccc(N=C2C(=O)Nc3ccccc32)cc1 | · | 21% | -1% | 3% | -3% | ?
O=C(N/N=C\c1cn(-c2ccccc2)nc1-c1ccccc1)c1ccc2c(c1)OCO2 | 19% | ? | -1% | 5% | 0% | 4.8µM*
c1ccc(-c2noc(C34CC5CC(CC(C5)C3)C4)n2)nc1 | 13µM* | ? | ? | ? | 15µM* | 11µM*
CCCN(CCC)C(=O)C1CC(=O)OC12CCCCC2 (stereo not given) | -4% | 6% | -1% | -2% | -1% | -11%
Cc1c(Cl)cccc1NC(=O)CSc1nnc(C)n1-c1ccccc1 | -1% | ? | 7% | 0% | -49% | -1%

Screening results from PubChem.
